This note sets out measurements from PubChem BioAssay (NCI).

What all share (experiment): NCI-60 one-dose screen, 48 h (100 = growth as untreated, 0 = no growth, -100 = all killed)
The test system of one test is SK-MEL-2 melanoma. The conditions noted are these: 10 µM.
A further test relates to EKVX NSCLC. The conditions noted are these: 10 µM.
A further test concerns SN12C renal. Particulars: 10 µM.
The next test deals with UO-31 renal. The conditions noted are these: 10 µM.
A further test concerns TK-10 renal. The conditions noted are these: 10 µM unless noted.
A further test relates to ACHN renal. Particulars: 10 µM.
Another test concerns CAKI-1 renal. Particulars: 10 µM.
The next test deals with A498 renal. The conditions noted are these: 10 µM.
For the next test, the system named is HL-60(TB) leukemia. Particulars: 10 µM.
The test system of another test is CCRF-CEM leukemia. Particulars: 10 µM.

Values joined by “and” are separate entries in the source; they are usually repeats but may differ in a detail not shown here. Equal values may be shown once. About 83,000 compounds went through this panel and 20% of them were active in at least one assay; those are over-represented in the sample as a whole.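 Interpretation: 100, growth as untreated; towards 0, rising growth inhibition; 0, no net growth; 0 to -100, cell death. Compounds scoring below 10 were considered active.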 A number with no mark means an inactive call. Active and inactive are the calls of the source.

Consider `[Cl][Hg][c]1ccc(Cl)s1`, for which the growth in the test with SK-MEL-2 melanoma was 64.3%; in the test on EKVX NSCLC, -18.7% (active); in the test on SN12C renal, 34.1%; in the test on UO-31 renal it was -64.3% (active); in the test on TK-10 renal it was 30.9%; in the test on ACHN renal it was -80.9% (active). The growth is -53% (active) with CAKI-1 renal, 104% with A498 renal, -17.2% (active) in the test with HL-60(TB) leukemia and -11% (active) in the test on CCRF-CEM leukemia.

On to `COC(C(=O)C(O)C(C)O)C1Cc2cc3cc(OC4CC(OC(C)=O)C(OC5CC(O)C(OC)C(C)O5)C(C)O4)cc(O)c3c(O)c2C(=O)C1OC1CC(OC2CC(OC3CC(C)(O)C(OC(=O)C(C)C)C(C)O3)C(O)C(C)O2)C(O)C(C)O1` (stereo not drawn), for which the growth in the test on SK-MEL-2 melanoma is -60.7% (active); with EKVX NSCLC, -16% (active); in the test with SN12C renal, 5.41% (active); with UO-31 renal, -35.2% (active); in the test on TK-10 renal, 20.2%; with ACHN renal, 3.27% (active). Besides, the growth with CAKI-1 renal is 17.1%; with HL-60(TB) leukemia it was -46.3% (active); in the test on CCRF-CEM leukemia, -13.4% (active).

Take `CC(=O)Nc1c2sscc-2n(C)c1=O`: the growth is -76% (active) with SK-MEL-2 melanoma; -98.8% (active) in the test on EKVX NSCLC; -98.5% (active) in the test on SN12C renal; -100% (active) in the test with UO-31 renal; -100% (active) in the test with TK-10 renal; -100% (active) in the test with ACHN renal. The growth is -100% (active) with CAKI-1 renal, -100% (active) with A498 renal, -53% (active) with HL-60(TB) leukemia and -58.3% (active) in the test on CCRF-CEM leukemia.

Turning to `O=C1C(=O)c2ccccc2-c2ccccc21`, the growth is -50.3% (active) in the test with SK-MEL-2 melanoma; -96.9% (active) in the test on EKVX NSCLC; -61.5% (active) in the test on SN12C renal; -86.4% (active) with UO-31 renal; -97.9% (active) with TK-10 renal; -94.3% (active) with ACHN renal. The growth in the test on CAKI-1 renal is -100% (active); with A498 renal it was 88.9%; in the test on HL-60(TB) leukemia it was -42.4% (active); in the test with CCRF-CEM leukemia, -10.9% (active).

In the case of `O=[N+]([O-])c1ccc(N(CCO)CCO)c2c1no[n+]2[O-]`, the growth in the test on SK-MEL-2 melanoma was -16.3% (active); with EKVX NSCLC, -9.06% (active); in the test with SN12C renal, -4.84% (active); in the test on UO-31 renal, 7.25% (active); with TK-10 renal, -13.4% (active); in the test on ACHN renal, -12.3% (active). Further, the growth was -11.9% (active) in the test with CAKI-1 renal, -15.6% (active) with A498 renal, -33.1% (active) with HL-60(TB) leukemia and -38% (active) with CCRF-CEM leukemia.

Regarding `C[CH2][Hg][S]c1ccccc1C(=O)O`, the growth was -52.4% (active) with SK-MEL-2 melanoma; 63.6% in the test on EKVX NSCLC; -60.6% (active) in the test with SN12C renal; -61.8% (active) in the test with UO-31 renal; -94.2% (active) in the test with TK-10 renal; -92.9% (active) in the test on ACHN renal. Besides, the growth in the test with CAKI-1 renal is -95.2% (active); with A498 renal, 18.1%; in the test on HL-60(TB) leukemia, -17.6% (active); in the test with CCRF-CEM leukemia, -17.5% (active).

In the case of `CC/C(=C/c1ccc(OC)cc1)[N+](=O)[O-]`, the growth with SK-MEL-2 melanoma was 27%; in the test with EKVX NSCLC, 78%; in the test with SN12C renal, -43.7% (active); in the test with UO-31 renal, -61.6% (active); in the test with TK-10 renal, -9.47% (active); in the test on ACHN renal it was -43% (active). The growth in the test on CAKI-1 renal is 1.94% (active); in the test on A498 renal, 85.5%; in the test with HL-60(TB) leukemia it was -1.61% (active); in the test with CCRF-CEM leukemia, -9.4% (active).

On to `[O-][n+]1ccccc1S`, for which the growth in the test on SK-MEL-2 melanoma was 41.2%; in the test with EKVX NSCLC, 72.7%; in the test on SN12C renal, 58.7%; with UO-31 renal it was 62%; in the test on TK-10 renal, 37.2%; in the test with ACHN renal it was 32.2%. The growth was 37.9% in the test with CAKI-1 renal, 78.7% in the test on A498 renal, 109% in the test with HL-60(TB) leukemia and 8.62% (active) with CCRF-CEM leukemia.

Take `O=C(CBr)Nc1ccccc1`: the growth with SK-MEL-2 melanoma is 97%; with EKVX NSCLC, 111%; with SN12C renal it was 91%; with UO-31 renal it was 84.9%; in the test on TK-10 renal it was 87.4%; in the test on ACHN renal, 104%. For the same compound, the growth in the test on CAKI-1 renal was 106%; with A498 renal, 108%; with HL-60(TB) leukemia it was 96.1%; in the test on CCRF-CEM leukemia, 14.7%.

`CC(=O)[O][Hg][c]1c(C)c(C)cc(C)c1C`: the growth with SK-MEL-2 melanoma was -48.3% (active); in the test on EKVX NSCLC, -62.9% (active); with SN12C renal, -13.8% (active); in the test on UO-31 renal, -86.2% (active); with TK-10 renal it was -82.6% (active); in the test on ACHN renal it was 34.1%. Moreover, the growth in the test on CAKI-1 renal was -83.9% (active); with A498 renal, 101%; in the test with HL-60(TB) leukemia, -13.1% (active); in the test on CCRF-CEM leukemia it was 3.85% (active).

As for `O=[N+]([O-])/C=C/c1ccc(Cl)cc1[N+](=O)[O-]`, the growth with SK-MEL-2 melanoma was 102%; in the test on EKVX NSCLC, 81.8%; in the test with SN12C renal, 63.2%; in the test with UO-31 renal, -45.7% (active); with TK-10 renal, 75.3%; with ACHN renal it was 30.3%. Moreover, the growth in the test with CAKI-1 renal is 47.7%; in the test with A498 renal it was 106%; in the test with HL-60(TB) leukemia, 33.9%; in the test with CCRF-CEM leukemia, 8.23% (active).

In the case of `CC(Cc1ccc2c(c1)OCO2)NN` (stereo not drawn), the growth is 101% in the test on SK-MEL-2 melanoma; 84.2% in the test with EKVX NSCLC; 102% in the test on SN12C renal; 96.7% in the test on UO-31 renal; 93% in the test with TK-10 renal; 98.7% in the test with ACHN renal. Further, the growth in the test with A498 renal is 77.2%; with HL-60(TB) leukemia it was 81.8%; in the test on CCRF-CEM leukemia, 84.1%.

Consider `O=C(CBr)Nc1ccc(Cl)cc1`, for which the growth was 103% in the test on SK-MEL-2 melanoma; 85.5% in the test with SN12C renal; 90.1% in the test on UO-31 renal; 111% in the test with TK-10 renal; 64% in the test with ACHN renal; 22% in the test on CAKI-1 renal. The growth in the test on A498 renal was 104%; in the test on CCRF-CEM leukemia, -28.3% (active).

For `Cc1ccc(C(=O)C2C(c3ccccc3)N2C2CCCCC2)cc1` (stereo not drawn), the growth with SK-MEL-2 melanoma is 101% and 98.3%; in the test with SN12C renal, 107% and 100%; with UO-31 renal, 92.8% and 73.4%; with TK-10 renal, 137% and 108%; in the test on ACHN renal it was 113% and 97.9%; in the test with CAKI-1 renal it was 107% and 94.3%. In addition, the growth with A498 renal is 105% and 89%; with HL-60(TB) leukemia, 98.3% and 94.8%; in the test on CCRF-CEM leukemia, 94.2% and 96%.

As to `COc1ccc(/C=C(\C)[N+](=O)[O-])cc1OC`, the growth in the test on SK-MEL-2 melanoma is 21.4%; in the test on SN12C renal, 39.9%; in the test with UO-31 renal it was -83% (active); in the test on TK-10 renal, -69.2% (active); with ACHN renal, -59.9% (active); in the test with CAKI-1 renal, -84.4% (active). In addition, the growth with A498 renal was 111%; with HL-60(TB) leukemia, -38.4% (active); with CCRF-CEM leukemia it was -16.4% (active).

On to `O=C(CCl)Nc1ccc(Cl)cc1`, for which the growth with EKVX NSCLC was 101%; in the test on SN12C renal, 35.8%; in the test on UO-31 renal it was 79.7%; with TK-10 renal, 66.7%; with ACHN renal it was 62.4%; in the test with CAKI-1 renal it was -7.72% (active). For the same compound, the growth in the test with A498 renal is 113%; in the test with HL-60(TB) leukemia, 66.3%; with CCRF-CEM leukemia, 26.3%.

On to `CC(=O)c1ccccc1O`, for which the growth in the test with HL-60(TB) leukemia is 85.9% and 82.5% and 101%.

`Oc1c(Cl)cc(Cl)c2ccccc12.[Cu+2]`: the growth with SK-MEL-2 melanoma was 86.1%; in the test with SN12C renal it was 99%; with UO-31 renal, 49%; with TK-10 renal, 119%; in the test on ACHN renal, 91.9%; in the test on CAKI-1 renal, 96.4%. For the same compound, the growth in the test with A498 renal is 106%; in the test on HL-60(TB) leukemia it was 92%; in the test with CCRF-CEM leukemia, 48.5%.
